# PubChem BioAssay (NCI)
# Compounds without any hit were thinned out: in the full panel of roughly 79,000, 15% have a hit. Values without a mark were called inactive. Calls of active or inactive are those of the source. No stated cut-off is given here; in the data, active means growth inhibition above about 70%; inactive means the rest.
# Tests used:
# [1] = NCI Yeast Anticancer Drug Screen. Data for the rad50 strain (AID 155);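 further: 0% = growth of vehicle-only cultures of the same strain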; conditions: S. cerevisiae rad50 strain growth inhibition, hits give high values
# Summary of the method: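 A DNA repair-deficient yeast mutant serves as the test organism; compound-induced growth inhibition is calculated against vehicle-treated cells.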
# [2] = NCI Yeast Anticancer Drug Screen. Data for the mec2-1 strain (AID 157); conditions: S. cerevisiae mec2-1 strain, hits give high values
# Summary of the method: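 Readout is yeast growth inhibition, normalised to vehicle-treated controls, in the mec2-1 strain exposed to compound.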
# [3] = NCI Yeast Anticancer Drug Screen. Data for the sgs1 mgt1 strain (AID 161);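 further: 0% = growth of cultures given vehicle only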; conditions: S. cerevisiae sgs1 mgt1 strain, hits give high values
# Summary of the method: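 Compounds are added to genetically altered yeast, and growth is compared with cultures given vehicle alone to give percent inhibition.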
# [4] = NCI Yeast Anticancer Drug Screen. Data for the cln2 rad14 strain (AID 165);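 further: 0% = growth equal to vehicle treated cultures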; conditions: S. cerevisiae cln2 rad14 strain, hits give high values
# Summary of the method: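 Relative to vehicle controls, growth inhibition of compound-treated cln2 rad14 yeast was recorded.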
# [5] = NCI Yeast Anticancer Drug Screen. Data for the bub3 strain (AID 167); conditions: S. cerevisiae bub3 mutant strain, hits give high values
# Summary of the method: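 Inhibition values come from growth of compound-treated mutant yeast normalised to vehicle-treated controls.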
# [6] = NCI Yeast Anticancer Drug Screen. Data for the mlh1 rad18 strain (AID 175); conditions: S. cerevisiae mlh1 rad18 strain growth inhibition, hits give high values
# Summary of the method: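 Test agents were incubated with a yeast strain of defined genotype (DNA damage repair defect). Inhibition of growth was derived by comparison with vehicle-exposed cultures.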
# [7] = at 5.0 µM (retest, dose inferred, filed as 0.5)
# [8] = at 50.0 µM (retest, dose inferred, filed as 5.0)
SMILES,"growth inhibition [1, 7]","growth inhibition [1, 8]",growth inhibition ([1]; at 50.0 µM),"growth inhibition [2, 7]","growth inhibition [2, 8]",growth inhibition ([2]; at 50.0 µM),"growth inhibition [3, 7]","growth inhibition [3, 8]",growth inhibition ([3]; at 50.0 µM),"growth inhibition [4, 7]","growth inhibition [4, 8]",growth inhibition ([4]; at 50.0 µM),"growth inhibition [5, 7]","growth inhibition [5, 8]",growth inhibition ([5]; at 50.0 µM),"growth inhibition [6, 7]","growth inhibition [6, 8]",growth inhibition ([6]; at 50.0 µM)
C1=CC2CCC[N-]C2N1.C1=CC2CCC[N-]C2N1.[I][Pt+2][I] (stereo not drawn),4%,99% (active),99% (active),9%,99% (active),99.5% (active),10%,99% (active),34.5%,21%,99% (active),98.2% (active),6%,99% (active),99% (active),23%,99% (active),98.8% (active)
Oc1c(Cl)cc(Cl)c2ccccc12,11%,71% (active),86.5% (active),7%,38%,27.6%,4%,63%,91.5% (active),5%,14%,-18.9%,12%,44%,9.2%,13%,74% (active),87% (active)
COc1ccc2c(c1)CCC(N1CCCC(=O)C1)C2 (stereo not drawn),9%,11%,23.1%,8%,17%,24.4%,8%,26%,66%,11%,38%,17.4%,4%,31%,89.1% (active),9%,29%,25.1%
O=C(c1ccccc1)c1cc(CN(CCCl)CCCl)c(O)cc1O,0%,32%,54.3%,-17%,43%,17.9%,7%,75% (active),43%,-2%,-1%,13.2%,-6%,-4%,29.3%,11%,86% (active),80.3% (active)
C[C@H]1CC[C@@]2(NC1)O[C@H]1C[C@H]3[C@@H]4CC[C@H]5C[C@@H](O)CC[C@]5(C)[C@H]4CC[C@]3(C)[C@H]1[C@@H]2C,42%,96% (active),92.2% (active),27%,98% (active),93.8% (active),66%,99% (active),93.5% (active),54%,98% (active),91.5% (active),64%,99% (active),92.5% (active),33%,98% (active),86.8% (active)
CCN1C(C)N1P(=S)(OC1CC(C)(C)N(O)C(C)(C)C1)OC1CC(C)(C)N(O)C(C)(C)C1 (stereo not drawn),-2%,3%,45.9%,-6%,6%,91.3% (active),-3%,1%,32.2%,-3%,4%,90.3% (active),-5%,5%,98.1% (active),-5%,12%,14.6%
